Laboratory results: PubChem BioAssay (EPA / NIEHS)
Calls of active or inactive are those of the source. The calls were made as follows: active = hit-call score of the fitted dose curve at least 0.9, where 1 is the maximum; inconclusive = response in the unintended direction; inactive = score below 0.9.

Assay: Tanguay_ZF_120hpf_MORT_legacy: (Legacy) Oregon State University Tanguay Lab 120 Hour Post-fertilization zebrafish Assay for Mortality (AID 2283633)
Description: Tanguay_ZF_120hpf_legacy is a whole embryo, multiplexed endpoint assay using zebrafish larvae exposed for 120 hours post fertilization on a 96-well plate.Tanguay_ZF_120hpf_MORT_legacy is one of one assay component(s) measured or calculated from the Tanguay_ZF_120hpf_legacy assay. It is designed to make measurements of embryonic mortality as detected with brightfield microscopy of developing zebrafish embryos.Data from the assay component Tanguay_ZF_120hpf_MORT_legacy was analyzed into 1 assay endpoints. This assay endpoint, Tanguay_ZF_120hpf_MORT_legacy, was analyzed in the positive analysis fitting direction relative to DMSO as the negative control and baseline of activity. Using a type of viability reporter, gain-of-signal activity can be used to understand changes in developmentals as they relate to the whole embryo. To generalize the intended target to other relatable targets, this assay endpoint is annotated to the embryonic mortality intended target family, where the subfamily is embryonic mortality.
Zebrafish husbandry: Tropical 5D wild-type adult zebrafish were housed in at an approximate density of 1000 per 100 gallon tank at the Sinnhuber Aquatic Research Laboratory, Oregon State University, Corvallis, OR. Each tank was kept at standard laboratory conditions of 28C on a 14-h light/10-h dark photoperiod in fish water consisting of reverse osmosis water supplemented with a commercially available salt (Instant Ocean). Spawning funnels were placed into the tanks the night prior, and embryos were collected and staged. To increase bioavailability, the chorion was enzymatically removed using pronase (63.6mg/ml, >/= 3.5U/mg, Sigma-Aldrich: P5147) at 4 hours post fertilization (hpf) using a custom automated dechorionator.Chemical exposures: Six hpf dechorionated embryos were placed 1 embryo per well in a 96-well plate prefilled with 90 ul of EM using automated embryo placement systems (AEPS). Ten microliters of each row of dilution plate 2 was added to 2 exposure plates. The final DMSO concentration used was 0.64% (vol/vol). Thirty-two embryos were also exposed to 5uM trimethyltin chloride (positive control). Plates were sealed to prevent evaporation and foil covered to reduce light exposure and kept in a 28C incubator. Embryos were statically exposed until 120 hpf. At 24 hpf, embryos were assessed for photomotor response using a custom photomotor response analysis tool (PRAT) and for developmental toxicity endpoints (MO24: mortality at 24 hpf, DP: developmental progression, SM: spontaneous movement, and NC: notochord distortion). At 120 hpf, locomotor activity was measured using Viewpoint Zebralab and assessed for 18 endpoints. Zebrafish acquisition and analysis program (ZAAP), a custom program designed to inventory, acquire, and manage zebrafish data, was used to collect developmental endpoints as either present or absent (i.e., binary responses were recorded). If mortality occurred for an embryo (at either 24 or 120 hpf), the non-mortality endpoints were not measured.

| Structure (SMILES) | outcome | AC50 |
| --- | --- | --- |
| c1ccc2c(c1)Cc1ccccc1-2 | inactive | – |
| OC1CCCCC1 | inactive | – |
| CC(C)(C)CC(C)(C)c1ccc(O)c(-n2nc3ccccc3n2)c1 | inactive | – |
| CC(C)(C)c1cccc(C(C)(C)C)c1O | inactive | – |
| OC1CCC(C2CCCCC2)CC1 (stereo not given) | inactive | – |
| O=[N+]([O-])c1ccc(O)cc1 | inactive | – |
| OCCC(F)(F)C(F)(F)C(F)(F)C(F)(F)C(F)(F)C(F)(F)C(F)(F)C(F)(F)F | inactive | – |
| C=C(C)C(=O)OCCC(F)(F)C(F)(F)C(F)(F)C(F)(F)C(F)(F)C(F)(F)F | inactive | – |
| CCc1ccc(CCOc2ccc(CC3SC(=O)NC3=O)cc2)nc1 (stereo not given) | inactive | – |
| CC[C@H](c1ccc(O)cc1)[C@@H](CC)c1ccc(O)cc1 | inactive | – |
| CC1=C(/C=C/C(C)=C/C=C/C(C)=C/C(=O)O)C(C)(C)CCC1 | – | 1.54 µM (active) |
| C[C@@H]1C[C@H]2[C@@H]3CCC4=CC(=O)C=C[C@]4(C)[C@@]3(F)[C@@H](O)C[C@]2(C)[C@@]1(O)C(=O)COP(=O)(O)O | inactive | – |
| CC(C)(C)c1ccc(O)c(C(C)(C)C)c1 | inactive | – |
| CCCCC(CC)COC(=O)CCCCC(=O)OCc1ccccc1 (stereo not given) | inactive | – |
| CCCOC(=O)c1ccc(O)cc1 | inactive | – |
| COc1ccc([N+](=O)[O-])cc1N | inactive | – |
| Nc1cccc2c(N)cccc12 | inactive | – |
| CC(C)(C)c1cc(C(C)(C)C)c(O)c(C(C)(C)C)c1 | inactive | – |
| CCCOc1sc(C(=O)N2CCC(c3cc(CN)ccc3F)CC2)c(C)c1Br | inactive | – |
| CN(C)C=O | inactive | – |

| Structure (SMILES) | outcome | AC50 |
| --- | --- | --- |
| NC(=O)N1C(=O)C(C(=O)c2cc(Cl)cs2)c2cc(F)c(Cl)cc21 (stereo not given) | – | 1.44 µM (active) |
| c1ccc2cc3c(ccc4ccccc43)cc2c1 | inactive | – |
| Cc1oc(-c2ccccc2)nc1CCOc1ccc(C[C@H](Nc2ccccc2C(=O)c2ccccc2)C(=O)O)cc1 | – | 12.9 µM (active) |
| CC(=O)NC1(c2cccc(F)c2)CCN(CC[C@@]2(c3ccc(Cl)c(Cl)c3)CN(c3ccccc3)C(=O)CO2)CC1 | inactive | – |
| Cc1cc(CCN2CCN(c3nsc4ccccc34)CC2)cc2c1NC(=O)CC2(C)C | inactive | – |
| CCCCCCCCOC(=O)CCCCCCCCC(=O)OCCCCCCCC | inactive | – |
| N#C[C@@H]1CC(F)(F)CN1C(=O)CNC1CC2CCC(C1)N2c1ncccn1 (stereo not given in full) | inactive | – |
| CCCCCCCCCCCCN1CCCC1=O | – | 27.6 µM (active) |
| CCCCCCCCCCCCCCCS(=O)(=O)Oc1ccccc1 | inactive | – |
| O=c1c(-c2ccc(O)cc2)coc2cc(O)ccc12 | inactive | – |
| Cc1cc(C)c(O)c(C)c1 | inactive | – |
| CN1CCN(c2ccccc2/C=C2\SCCN(c3ccc(Cl)c(Cl)c3)C2=O)CC1 | inactive | – |
| Oc1cc2ccccc2c2ccccc12 | – | 14 µM (active) |
| O=C(OCCOCCOC(=O)c1ccccc1)c1ccccc1 | inactive | – |
| C#C[C@]1(O)CC[C@H]2[C@@H]3CCC4=CC(=O)CC[C@@H]4[C@H]3CC[C@@]21C | inactive | – |
| CN1CCC[C@H]1c1cccnc1 | inactive | – |
| CCN(CC)CCNc1ccc(CNC=O)c2sc3ccc(OC)cc3c(=O)c12 | inactive | – |
| O=C(O)c1ccccc1C(c1ccc(O)cc1)c1ccc(O)cc1 | inactive | – |
| CCCCCCCC(=O)O | inactive | – |
| Oc1cccc(O)c1 | inactive | – |
